Measurements from PubChem BioAssay AID1117319 (Southern Research Institute, 2015).
Hit rate of the full screen: of about 260,000 compounds, about 1,500 (0.58%) were called active. About 5% were inconclusive and are not listed.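 How the source made its calls: active means inhibition above a set limit at one or more doses, reproduced on every date tested; inconclusive means results disagree between test dates, or hit never tested in dose response; inactive means the rest.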 The list is a sample of the results. Entries with a potency or affinity are not part of this list.

Molecular target: Virion infectivity factor (Human immunodeficiency virus type 1 group M subtype B (isolate BH10)) + Virion infectivity factor (Human immunodeficiency virus type 1 group M subtype B (isolate BRU/LAI)) + Virion infectivity factor (Human immunodeficiency virus type 1 group M subtype B (isolate PCV12)) + Virion infectivity factor (Human immunodeficiency virus type 1 group M subtype B (isolate HXB2)) + DNA dC->dU-editing enzyme APOBEC-3G (Homo sapiens) (UniProt P69720+P69721+P69722+P69723+Q9HC16)
Test: HIV-1 Vif–A3G interaction blockers – biochemical, TR-FRET, GST-Vif 1-94, biotin-A3G peptide, dose response retest, primary screen (AID 1117319);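 further: Vif residues 1-94 fused to GST binding biotinylated APOBEC3G peptide 110-148; 0% = full assay without inhibitor and 100% = GST in place of GST-Vif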
Conditions: TR-FRET GST-Vif / biotin-A3G peptide binding; hits give high values

inhibition, inactive:
O=C(Cc1ccccc1)NC(Nc1cccc2ccccc12)C(Cl)(Cl)Cl (stereo not drawn) -5.91%
CC(C)(C)NC(NC(=O)Cc1ccccc1)C(Cl)(Cl)Cl (stereo not drawn) 2.28%
CN(CCC1CCOCC1)C(=O)C1CCC(=O)N(CCc2ccc(Cl)cc2)C1 (stereo not drawn) -0.45%
CN1/C(=C\C=Nc2ccccc2)C(C)(C)c2ccccc21 13.4%
CN1/C(=C\C=Nc2ccc3ccccc3c2)C(C)(C)c2ccccc21 15.9%
Cc1nc2ccccc2nc1-c1ccc([N+](=O)[O-])cc1 3.82%
COc1cc2c3c(c1OC)C1(C=CC(=O)C=C1)CC3N(C(=O)c1ccccc1)CC2 (stereo not drawn) 16.3%
COc1cc2c3c(c1OC)C1(C=CC(=O)C=C1)CC3N(C(C)=O)CC2 (stereo not drawn) 25.2%
O=S(=O)(Nc1ccccc1)c1ccc(-c2cnc(C3CC3)o2)cc1 5.89%
COc1cccc(=O)c2c(C)n(CC(=O)c3ccccc3)c(C)c12 19.6%
CCOc1cccc2cc(C(C)=O)oc12 -1.92%
CCOc1ccccc1N1CCN(Cc2ccco2)CC1 0.19%
CCOc1ccc2c(C)c(C)c(=O)oc2c1OCC -2.36%
CCOc1ccccc1N1C(=O)c2ccc(C(=O)O)cc2C1=O -5.01%
COc1cccc(-n2c(C)c3c(OC)cccc(=O)c3c2C)c1 31.7%
COC(=O)c1c(C(=O)OC)c(C)n(Cc2ccco2)c1C 1.05%
CCOc1ccccc1OCC(=O)O 2.95%
CCN(CC(=O)Nc1c(F)cccc1F)C(=O)c1ccc2c(c1)OCCO2 8.86%
CCOc1ccc(CN(C)C(=O)CCc2ccc(S(=O)(=O)N3CCCCCC3)cc2)cc1 -5.71%
CNC(=O)c1c(NC(=O)CS(=O)(=O)c2ccccc2)sc(C)c1C 2.6%
OC1CCCN(C(=S)Nc2ccc(SC(F)F)cc2)C1 (stereo not drawn) 21.9%
Cc1ccc(NC(=O)CSc2nc(=O)n(CCN(C)C)c3c2CCCC3)cc1Cl -8.42%
COC(=O)c1cc2occc2n1CC(=O)N(C)C1CCCCC1 15.2%
CN1CCN(c2cc(N3CCc4ccccc4C3)c(F)cc2[N+](=O)[O-])CC1 -1.87%
COc1ccc(Br)c(C(=O)NNC(=O)c2ccc(NS(=O)(=O)c3cccs3)cc2)c1 2.76%
C(C#CCN1CCOCC1)#CCN1CCOCC1 5.57%
CCc1ccccc1Nc1nc(N)nc(CSc2nnnn2C)n1 0.07%
CSCCC(NC(=O)/C(=C\c1ccc(Cl)cc1)NC(=O)c1ccccc1)C(=O)O (stereo not drawn) 1.24%
CCOc1ccccc1C(c1c(C)n(C)n(-c2ccccc2)c1=O)c1c(C)n(C)n(-c2ccccc2)c1=O -1.18%
COc1ccc(-n2c(C)c3c(OC)cccc(=O)c3c2C)cc1 32.9%
COc1cccc(=O)c2c(C)n(-c3cc(C)cc(C)c3)c(C)c12 21.8%
CCOc1ccccc1-c1cc(-c2ccccc2)nc2c1c(=O)n(C)c(=O)n2C -7.81%
COc1ccc(CNC(=O)Cn2cnc3c(OCc4ccccc4)ncnc32)cc1 -3.17%
Cc1ccc(S(=O)(=O)Nc2ccccc2-c2ccccc2)cc1 -0.15%
Cc1ccc(S(=O)(=O)c2c(C)nn(C(C)(C)C)c2OC(=O)CC(C)C)cc1 -0.23%
CCN1CCN(C(=O)Cn2cnc3sc(C)c(S(=O)(=O)N4CCN(c5ncccn5)CC4)c3c2=O)CC1 6.94%
CN=c1scc(-c2ccccc2F)n1/N=C/c1ccc[nH]1 3.11%
COCCN=c1scc(-c2cccs2)n1/N=C(\C)c1ccco1 -4.46%
CN=c1scc(C)n1/N=C/c1cc(Br)c(O)c(OC)c1 17.7%
CCN=c1scc(-c2cccs2)n1/N=C/c1cc(OC)ccc1O 11.2%
CCOc1ccc(C(=O)NCC(C)C)cc1 1.08%
Cc1ccc(C)c(NC(=O)N2CCc3ccccc3C2)c1 -0.5%
Cc1cc(C)n(CC2CC(=O)N(c3ccc(Cl)cc3)C2=O)n1 (stereo not drawn) -0.66%
CC(=O)N1CCN(C(=O)c2ccc(Oc3ccccc3)cc2)CC1 -9.55%
Cc1ccc(N2C(=O)CN(Cc3sccc3C)C2=S)cc1C 8.31%
CC1C/C=C/C=C/C=C/C=C/C(O[C@@H]2O[C@H](C)[C@@H](O)[C@H](N)[C@@H]2O)CC2OC(O)(CC(O)CC3OC3/C=C/C(=O)O1)CC(O)C2C(=O)O (stereo partly drawn) -4.31%
COc1ccc(C(=O)O/N=C(\N)c2ccccc2)c(OC)c1 2.57%
O=C1NC2(CCCCC2)C(=O)N1Cc1cc(=O)n2ccsc2n1 -0.24%
CC(C(=O)NCc1ccc2c(c1)OCO2)c1ccc([N+](=O)[O-])cc1 (stereo not drawn) 6.03%
Nc1nc(SCc2ccccc2)c2[nH]cnc2n1 -9.37%
CNc1ncnc(Sc2nc(N)nc3nc[nH]c23)c1[N+](=O)[O-] 16.1%
CC1(C)C2C(Cl)(Cl)C2(C)c2ccccc2N1C=O (stereo not drawn) -2.3%
COc1ccc(-c2nc3ccccc3n2OCC(=O)O)cc1 15.9%
COc1ccc(-c2nc3ccccc3n2OC(C)C(=O)O)cc1 (stereo not drawn) -3.4%
Cn1[nH]c(C(F)(F)F)c(C=NCc2ccc(Cl)cc2)c1=O -4.02%
COc1cccc(-c2cc3c(=O)n(-c4ccccc4)c(=S)[nH]c3s2)c1 -16.9%
Cc1c(C)n2c3c(cccc13)CC2 3.05%
O=C(c1ccccc1)c1ccc2nc(-c3ccco3)c(-c3ccco3)nc2c1 3.26%
O=C(Nc1cccc(-c2nnc(-c3ccco3)o2)c1)c1ccccc1 -5.38%
O=C(Nc1ccccc1)c1cccc(C(F)(F)F)c1 0.71%
CC(=O)c1ccc(NC(=O)c2cccc(NC(=O)c3ccccc3)c2)cc1 -13.5%
O=C(Nc1ccc(N2CCOCC2)cc1)c1ccc2nc(-c3ccco3)c(-c3ccco3)nc2c1 10.5%
O=C(Nc1cccc(C(F)(F)F)c1)c1ccco1 -3.65%
COc1ccc2cc(C3=CC(=O)CC(C)(C)C3=O)ccc2c1 4.18%
Cc1cc(C)nc(-n2ncc3c2CCCC3=O)n1 -7.41%
COc1ccc([C@@H]2C[C@H]3[C@@H](CN2S(=O)(=O)c2ccccc2)C(=O)C[C@@H](c2ccccc2F)N3S(=O)(=O)c2ccc(C)cc2)cc1 -4.64%
CC1CCOC2(O1)C(=O)N(CN1CCN(c3cccc(Cl)c3)CC1)c1ccccc12 (stereo not drawn) 16.9%
Cc1ccc(Nc2nc(=O)[nH]nc2C)cc1 23.2%
COCCNC(C(=O)Nc1ccc([N+](=O)[O-])cc1Br)c1ccccc1 (stereo not drawn) -2.09%
Cc1noc(NS(=O)(=O)c2ccc(NC(=O)CCCOc3ccc(Cl)cc3Cl)cc2)c1C 2.83%
Cc1nnc(NC(=O)CSc2nnc(NC(=O)C(C)(C)C)s2)s1 22.2%
C=CCSc1nnc(NC(=O)CSc2ccccn2)s1 -2.29%
C#CCOCCOCCOCCNc1nc(N2CCN(C(=O)[C@H](Cc3ccc(O)cc3)n3cc([C@@H](N)C(C)CC)nn3)CC2)nc(N2CCN(C(=O)[C@H](CCCCN)n3cc([C@@H](N)CO)nn3)CC2)n1 (stereo partly drawn) -12.6%
O=C(COc1c(F)c(F)cc(F)c1F)NNC(=O)CC1CCS(=O)(=O)C1 (stereo not drawn) -4.18%
CC1CN(S(=O)(=O)c2cccc(C(=O)OCC(=O)NCc3ccccc3)c2)CC(C)O1 (stereo not drawn) -6.28%
Cc1ccc(N2C(=O)c3ccccc3C2C(=O)c2cc(C)ccc2O)cc1 (stereo not drawn) 30.2%
COc1ccc(N2C(=O)c3ccccc3NC2c2ccccc2O)cc1 (stereo not drawn) -3.39%
CC(=O)SC1CC(=O)N(c2ccc(C(C)(C)C)cc2)C1=O (stereo not drawn) -11.1%
COc1ccc(C(=O)NCc2ccccn2)cc1 19.1%
O=C(NCc1ccccn1)c1ccc(=O)oc1 11.6%
CCc1nc2ccc(C(=O)NCCc3ccc(OC)c(OC)c3)cc2nc1CC 0.19%
O=C(NCCc1ccccc1)c1cc(-c2ccco2)on1 25.6%
COc1ccc(CCNC(=O)c2cc(-c3ccco3)on2)cc1OC -1.47%
O=C(NCCc1ccccc1)c1coc(=O)c(Br)c1 -22.2%
O=C(NCCc1ccccc1)c1ccc2nccnc2c1 28.7%
O=C(NCc1ccccn1)c1ccc(NC(=O)c2ccco2)cc1 1.9%
CCN(Cc1ccc(NC(C)=O)cc1)CC1CCCN(CCc2cccc(OC)c2)C1 (stereo not drawn) 3.62%
O=C(Cn1nnc(-c2ccccc2Cl)n1)Nc1cccc(S(=O)(=O)N2CCCC2)c1 -4.6%
COC(=O)c1ccccc1NC(=O)Nc1ccc(Cl)cn1 -0.47%
CCc1nc2ccc(C(=O)NCc3ccccc3)cc2nc1CC 13.9%
O=C(NCc1ccccc1)c1ccc2nccnc2c1 -2.53%
CC(C(=O)N1CCN(c2ccc(Cl)cc2)CC1)c1ncc(C(F)(F)F)cc1Cl (stereo not drawn) -3.01%
Cc1ccc(S(=O)(=O)NCc2nnc(SCC(=O)Nc3cccc(C)c3C)n2C)cc1 -1.43%
